The structures appear in SMILES notation. About 840 (0.7%) of roughly 120,000 compounds were called active.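 How the source made its calls: active means inhibition above the batch mean plus 3 SD, and confirmed as a hit on visual image review (cut at about 43% in these data); inconclusive means passes the inhibition cutoff but fails visual image review; inactive means the rest.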 The sample as a whole holds a higher share of actives than the screen did.

The nature of the experiment: E-selectin induction blockers in HUVEC – imaging, immunofluorescence, high content, primary screen (AID 1246).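 Further: 0% = TNF-stimulated DMSO wells and 100% = unstimulated control wells.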 Particulars: HUVEC TNFa-induced E-selectin immunofluorescence, at 2 µM, hits give high values.
Consider `CC(=O)Nc1nc(N(C)C)nc(N(C)C)n1`, for which the inhibition (usually the change of the read-out against control, counted positive when it falls) is 13.8% (inactive).
The value for `COc1ccc2c(c1OC)C(=O)OC2c1c(O)nc(SC)n(-c2ccccc2)c1=O` (configuration not stated) was 95% (active); that for `Cc1ccc(CSc2nc3[nH]ncc3c(=O)[nH]2)cc1` was 16% (inactive).
Consider `COCCNC(=O)CN(C(=O)CCC(=O)Nc1cc(C)on1)c1ccc(C)cc1C`, for which the inhibition was -15.2% (inactive).
Regarding `CC(=O)c1cnc(-c2ccccc2)s1`, the inhibition is -23.3% (inactive).
Consider `CCOC(=O)C(C)n1cnc2sc(C)c(C)c2c1=O` (configuration not stated), for which the inhibition was 23.1% (inactive).
For `CCN(CC)CCNC(=O)c1ccc(NC(=O)c2c(F)cccc2Cl)cc1`, the inhibition was -1.94% (inactive).
Regarding `CCOC(=O)c1c(-c2ccc(C)cc2C)csc1NC(=O)CSc1nnnn1C`, the inhibition is -25.1% (inactive).
Turning to `Cc1ccc(SCC(=O)NC(=O)NCc2ccco2)c(C)c1`, the inhibition is 76% (active).
The value for `COc1ccc(Sc2nc(-c3ccccc3)ncc2OC)cc1` was -16.9% (inactive).
`C/C=N/NC(=O)CCCC(=O)N/N=C/C`: the inhibition was -10.5% (inactive).
Take `Clc1ccc(CN2CCN(/N=C/c3cccnc3)CC2)cc1`: the inhibition was -6.01% (inactive).
For `COc1ccc(C(=O)Nc2ccc(S(=O)(=O)NC(C)C)cc2)cc1`, the inhibition is -8.02% (inactive).
`COc1cccc(CNC(=O)c2n[nH]c3ccccc23)c1`: the inhibition is 21.4% (inactive).
As for `C(=N/N1CCN(c2ccccc2)CC1)/c1cccs1`, the inhibition is -23.6% (inactive).
Regarding `CC1CCCC(C)N1/N=C/c1ccccc1OC(F)F` (configuration not stated), the inhibition is 0.15% (inactive).
As to `C/[N+]([O-])=C\c1ccc([N+](=O)[O-])o1`, the inhibition was -20.9% (inactive).
As for `Cc1nccn1CCCNC(=O)CC1C(=O)NCCN1Cc1ccc(Cl)c(F)c1` (configuration not stated), the inhibition is -5.16% (inactive).
On to `Cc1cc(C)c(C#N)c(SCC(=O)Nc2ccccc2)n1`, for which the inhibition was -29.3% (inactive).
The value for `CCOc1cc(-c2nc3cc(C)ccn3c2NCC2CCCO2)ccc1O` (configuration not stated) was -1.41% (inactive); that for `O=C(CSc1nnc(-c2ccco2)n1Cc1ccccc1)NC(=O)NCc1ccco1` was -1.5% (inactive); that for `Cn1c(CCC(=O)Nc2ccccc2F)nnc1SCC(=O)Nc1ccccc1Cl` was -44.5% (inactive).
With `Cc1cc(C)c2c(c1)c(C)cc1nnc(SCC(=O)NCc3ccco3)n12`, the inhibition is 9.01% (inactive).
The value for `CC(=O)c1ccc(-c2nnc(CCC(=O)N(C)Cc3cnc4ccccn34)o2)s1` was 4.22% (inactive).
For the molecule `Cc1cnc(C(=O)OCC(=O)NCCCc2ccccc2)cn1`, the inhibition was -18.2% (inactive).
Regarding `CC(C)C(c1nnnn1Cc1ccccc1)N1CCC(C(N)=O)CC1` (configuration not stated), the inhibition is 100% (active).
For the molecule `CC(CC(=O)C1C(C)C=CCC1(C)C)NNC(N)=O` (configuration not stated), the inhibition was 13.4% (inactive).
The value for `CN1CCC(OC(=O)COc2ccc(Cl)cc2Cl)CC1` was 12.5% (inactive); that for `CC(=O)c1ccc(NC(=O)Nc2ccc([N+](=O)[O-])cc2C)cc1` was 70.8% (active).
For `COC(=O)Cn1cc(/C=C/[N+](=O)[O-])c2ccccc21`, the inhibition is -39.6% (inactive).
In the case of `O=C(O)/C=C/c1ccc(OCCCF)cc1`, the inhibition was -53.3% (inactive).
The value for `CSc1nc2nc(-c3cccc(C(F)(F)F)c3)ccn2n1` was -26.4% (inactive); that for `CCOC(=O)Nc1ccccc1N1C(=O)c2ccccc2C1=O` was -7.24% (inactive); that for `CC(=O)c1cccc(NC(=O)Nc2ccc(C)cc2)c1` was 8.52% (inactive).
The value for `COc1ccc(NC(=S)Nc2ccccc2Cl)cn1` was -66.9% (inactive).
The value for `COc1ccc(NC(=O)c2c(C)oc3c2CCCC3)cc1` was 60.9% (active); that for `Cc1ccc(-c2csc3nnc(SCC(=O)NCc4ccco4)n23)cc1` was -6.76% (inactive).
On to `Cc1ccc(CN2CCN(Cc3ccc4ncccc4c3)CC2CCO)cc1` (configuration not stated), for which the inhibition is -11.2% (inactive).
On to `C=CCn1c(=O)c2ccccc2n2c(SCC(=O)N3CCCc4ccccc43)nnc12`, for which the inhibition is 80.1% (active).
With `CCOC(=O)N1CCN(CCC(=O)Nc2cc(OC)ccc2OC)CC1`, the inhibition is -40.9% (inactive).
Turning to `COC(=O)c1ccc(NCC(=O)N2CCCCCC2)cc1`, the inhibition was 7.57% (inactive).
`O=C(CN(CC1CCCO1)C(=O)CNS(=O)(=O)c1ccc(F)cc1)NCc1ccco1` (configuration not stated): the inhibition is -15.3% (inactive).
Next, `COc1ccc(S(=O)(=O)N2CCN(C(=O)c3cc(C)oc3C)CC2)cc1`: -37.8% (inactive); `Cc1ccc(C)c(Cn2cnc3c(oc4ccccc43)c2=O)c1`: -10.7% (inactive); `OCCNCCCCOc1ccccc1F`: -13.2% (inactive).
The value for `CCN(CC)CCNS(=O)(=O)c1ccc(/C=C/C(=O)O)cc1` was 85.3% (active).
Take `CC12CCC(C(=O)N(NC(=O)c3ccccc3O)C1=O)C2(C)C` (configuration not stated): the inhibition was -1.25% (inactive).
Regarding `CC(=O)C1(C)N(O)C(C)(C)C(c2cccs2)=[N+]1[O-]` (configuration not stated), the inhibition was -15.7% (inactive).
The value for `CCOC(=O)c1sc(NC(=O)CSc2nnc(-c3ccco3)o2)c(C(=O)OCC)c1C` was -40.2% (inactive); that for `COc1cccc(C(=O)N2CCCC(CCC(=O)NCc3ccc(F)c(F)c3)C2)c1` (configuration not stated) was -27.8% (inactive); that for `CCn1c(SC)nc(O)c(C(c2ccc(OC)c(O)c2)c2c(O)nc(SC)n(CC)c2=O)c1=O` was -24.8% (inactive).
The value for `CN1CCN(c2ccc(NC(=O)COc3ccc(Cl)cc3Cl)cc2)CC1` was 3.16% (inactive); that for `CC1CCCN(CC(O)COc2ccc3c(c2)OCO3)C1` (configuration not stated) was 11.9% (inactive); that for `Cn1cccc1C(C#N)c1ccccc1C#N` (configuration not stated) was 20.5% (inactive).
Regarding `COc1ccc(Cn2c(=O)cc(C)[nH]c2=S)cc1`, the inhibition was 5.51% (inactive).
As to `O=C(Nc1cccc(F)c1)N1C2CCC1CC(O)(c1cccnc1)C2` (configuration not stated), the inhibition was -22.6% (inactive).
Consider `COc1ccc(-c2nc3cnccn3c2NC(C)(C)CC(C)(C)C)cc1O`, for which the inhibition was 78.6% (active).
With `Cc1ccc2c(Cl)c(C(=O)Nc3nn[nH]n3)sc2c1`, the inhibition was 13% (inactive).
On to `COc1ccc(NC(=O)CCNS(=O)(=O)c2ccc3c(c2)c(=O)n(C)c(=O)n3C)cc1OC`, for which the inhibition was -38.9% (inactive).
On to `COc1ccc(Cc2nnc(NC(=O)Cc3cccs3)s2)cc1`, for which the inhibition was 83.6% (active).
`COc1ccc(-n2nnnc2SCC(=O)NCc2cccs2)cc1`: the inhibition was 12.9% (inactive).
As to `Cc1cccc(NC(=O)CN2C(=O)CNC2=O)c1`, the inhibition is -1.87% (inactive).

(Values after PubChem BioAssay AID1246 (Columbia University Molecular Screening Center, 2008).)
